SENP7 block – inhibitors of human SENP7 protease; Q9BQF6; recombinant SENP7, Z-RLRGG-aminoluciferin luminescence, 40 min; inhibition, % at 5 µM; 330,000 tested, 1.5% active; AID 434973;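 active means inhibition above about 50% at the single test dose, limit read from the data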;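 further: plate controls were DMSO with enzyme for no effect and no enzyme buffer wells for full effect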
SENP6 inh – SENP6 protease inhibition; 330,000 tested, 1.8% active; Q9GZR1; AID 2599; inhibition, % at 10 µM; Recombinant SENP6 catalytic domain, aminoluciferin luminescence;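 active means inhibition above about 50% at the single tested dose, limit read from the data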;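 further: plate controls were DMSO wells with enzyme for no effect and DMSO wells lacking enzyme for full effect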
SENP8 block-1 – blocks human SENP8 cleavage of Nedd8 substrate; Q96LD8; recombinant SENP8, Nedd8 substrate fluorescence; inhibition, % at 20 µM; 360,000 tested, 0.64% active; AID 602440; in the data active means inhibition mostly above about 40%, no sharp cut-off; inactive means mostly below about 27%
Target sequence (Q96LD8 whole entry, looked up): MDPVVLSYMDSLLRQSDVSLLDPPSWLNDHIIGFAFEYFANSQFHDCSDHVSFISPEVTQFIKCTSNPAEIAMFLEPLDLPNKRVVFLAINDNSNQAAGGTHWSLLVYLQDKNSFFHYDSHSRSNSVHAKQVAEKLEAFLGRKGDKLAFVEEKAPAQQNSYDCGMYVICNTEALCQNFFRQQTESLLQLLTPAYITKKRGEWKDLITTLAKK
SENP8 block-2 – blocks the human protease SENP8 | 330,000 tested, 1.2% active | inhibition, % at 10 µM | Q96LD8 | AID 2540 | purified SENP8, Z-RLRGG-aminoluciferin cleavage, luminescence; in the data active means inhibition above about 50%
HSP90 inh – HSP90 refolding inhibition in rabbit reticulocyte lysate; luciferase refolding luminescence, 3 h; inhibition, % at 5.6 µM; 290,000 tested, 0.91% active; AID 1789;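 active means inhibition above the screen-wide mean plus 3 SD, computed separately per campaign, cut at about 16% in these data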;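 further: 0% = DMSO wells and 100% = 60 µM geldanamycin wells; inhibitors lower the luminescence because luciferase stays unfolded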
SENP8 confirm – human SENP8 inhibition, confirmed. 6,200 tested, 40% active. shares compounds with SENP7 block. Recombinant SENP8, Z-RLRGG-aminoluciferin luminescence, 60 min. inhibition, % at 12.5 µM;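 active means mean inhibition across replicates above about 50%, limit read from the data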
SENP6 conf – confirmation of human SENP6 protease inhibitors; inhibition, % at 12.5 µM; 6,200 tested, 58% active; recombinant SENP6, Z-RLRGG-aminoluciferin luminescence; shares compounds with SENP7 block
SENP7 conf – confirmation of human SENP7 protease inhibitors. shares compounds with SENP7 block. recombinant SENP7, Z-RLRGG-aminoluciferin luminescence, 40 min. inhibition, % at 12.5 µM. 6,200 tested, 69% active
Casp3 select – caspase-3 inhibition (SENP selectivity assay). shares compounds with SENP7 block. purified caspase-3, Z-DEVD-aminoluciferin luminescence, 60 min. inhibition, % at 12.5 µM. 6,200 tested, 60% active;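 active means mean inhibition above about 50%, limit read from the data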;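 further: plate controls were enzyme with DMSO for no effect and wells without caspase-3 for full effect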
Target sequence (P42574 28-227 limits assumed): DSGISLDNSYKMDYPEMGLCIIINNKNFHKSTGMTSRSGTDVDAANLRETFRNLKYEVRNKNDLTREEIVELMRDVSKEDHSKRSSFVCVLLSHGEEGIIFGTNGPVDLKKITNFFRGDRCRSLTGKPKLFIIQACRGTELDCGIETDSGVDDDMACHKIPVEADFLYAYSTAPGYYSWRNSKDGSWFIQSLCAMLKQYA
SENP luc ctr – interferes with luciferase luminescence in SENP counter-screen; shares compounds with SENP7 block; Pre-incubated SENP8/Z-RLRGG-aminoluciferin, luciferase luminescence interference; inhibition, % at 12.5 µM; 6,200 tested, 39% active;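 active means mean inhibition above about 50% when retested at one dose, limit read from the data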;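 further: plate controls were DMSO wells with completed reaction for no effect and substrate without enzyme for full effect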
Starred values were filed as active, the others as inactive; . = no result shown. Sampled rows, rich in hits. Any-hit rate of the full collection: about 2.7%.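 How the source made its calls, unless noted: active means mean inhibition above about 50% in the one-dose retest (limit read from the data); inactive means the rest.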

SMILES	SENP7 block	SENP6 inh	SENP8 block-1	SENP8 block-2	HSP90 inh	SENP8 confirm	SENP6 conf	SENP7 conf	Casp3 select	SENP luc ctr
Cc1cc(Cl)ccc1C(O)c1ncc(-c2ccc3ccccc3c2)[nH]1 (configuration not stated)	.	.	-88	.	.	.	.	.	.	.
CCc1cccc(CC)c1C(OC(C)=O)c1cccnc1 (configuration not stated)	-3	-25	15	55*	.	8	10	18	10	6
O=C(Nc1ccc(O)cc1C(=O)O)c1cccc(Br)c1	83*	95*	18	88*	-5	94*	92*	98*	90*	92*
COc1ccc(-c2cc(=O)n(-c3nc4ccccc4[nH]3)[nH]2)cc1	34	91*	-64	87*	-2	-4	92*	101*	96*	54*
Cc1ccc(-n2c(C)cc(C(=O)CSc3nnnn3C)c2C)cc1	69*	29	7	60*	8	80*	78*	95*	79*	76*
O=C(Nc1ccc2c(c1)OCCO2)c1cccc(C(=O)Nc2ccc3c(c2)OCCO3)c1	-3	4	14	5	-2	.	.	.	.	.
O=C(N/N=C/c1c(O)ccc2ccccc12)c1[nH]ncc1Br	19	51*	-40	18	-3	33	41	77*	28	48
O=C1NC(=O)/C(=C\c2ccc(OCc3ccccc3)cc2)S1	-2	64*	16	45	1	17	33	-1	6	6
N#Cc1c(SCc2nc3ccccc3[nH]2)nc2c(c1C(F)(F)F)CCC2	.	.	.	.	3	.	.	.	.	.
Cc1ccnc(NC(=O)c2ccc3c(c2)S(=O)(=O)c2ccccc2C3=O)c1	92*	87*	39	84*	1	11	6	97*	64*	13
Cc1cccc(NC(=S)NNC(=O)c2sccc2C)c1	65*	83*	-14	43	0	56*	56*	75*	67*	64*
COc1cc(/C=N/NC(=O)c2nc(C)cc(C)n2)ccc1O	2	-2	32	2	3	.	.	.	.	.
CCC(=O)N(CCC(Cc1ccccc1)c1ccco1)Cc1ccco1 (configuration not stated)	1	2	-25	-13	1	.	.	.	.	.
CCCCOc1cccc(C(=O)NC(=S)Nc2cccc(NC(=O)c3ccccc3Cl)c2)c1	-7	-4	14	-8	-4	.	.	.	.	.
Cc1cccc(NC(=S)NCC23C=CC(O2)C2C(=O)N(c4ccc(Cl)cc4)C(=O)C23)c1 (configuration not stated)	-12	-16	2	-11	-3	.	.	.	.	.
Cc1ccc(C(=O)Nc2nc3ccc(S(C)(=O)=O)cc3s2)s1	47	68*	-202	51*	-1	5	53*	43	62*	23
CCOc1ccc(C(=O)c2cc3ccc(O)cc3oc2=O)cc1	1	-13	-340	-5	2	.	.	.	.	.
CC(=O)c1cc(C)ccc1OC(=O)c1cccc2nc(C)oc12	-14	-3	-1	-2	2	.	.	.	.	.
CCOC(=O)c1sc(-c2ccc(OC)cc2)cc1N	52*	71*	-369	47	0	36	54*	83*	34	14
CCc1nc2ccc(C(=O)Nc3ccc(OC)c(OC)c3)cn2c1N(CC)Cc1cccc(Br)c1	.	.	-8	.	.	.	.	.	.	.
O=C(COC(=O)CCC(=O)c1ccc(F)cc1)Nc1cccc(S(=O)(=O)N2CCCC2)c1	-2	88*	16	-2	0	3	-4	-10	-3	-2
O=C(COC(=O)c1cnccn1)c1ccc(OC(=O)c2ccccc2)cc1	7	15	21	0	0	.	.	.	.	.
COc1cccc(/C=N/NC(=O)c2ccoc2C)c1	88*	91*	12	82*	6	89*	87*	98*	95*	86*
CC(C)C(=O)N1CCN(c2ccccc2NC(=O)c2ccc(Br)o2)CC1	0	9	3	10	.	.	.	.	.	.
O=C(Nc1nc2ccc(F)cc2s1)c1cccs1	95*	91*	-95	92*	5	67*	96*	103*	93*	81*

Screening data: PubChem BioAssay, several laboratories
